GSIS activator = GLuc luminescence reporter in INS-1E cells, primary screen for activators of glucose-dependent secretion of insulin | actives 0.61% (n = 370,000) | INS-1E GLuc reporter insulin secretion, 2-3 h | activation, % at 16.6 µM;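 active = lowest replicate activation of at least 40%, so every replicate reaches that level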;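 note: 0% = median of neutral control wells and 100% = median of IBMX positive control wells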
EWS-Fli inh = blocks EWS/Fli oncoprotein-driven transcription; actives 0.67% (n = 350,000); inhibition, % at 12.6 µM; A673 NR0B1-luciferase reporter, viability-normalised;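 active = mean inhibition of at least 50% after viability correction, with every replicate also passing that limit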;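 note: firefly luciferase signal divided by Alamar Blue viability fluorescence both relative to DMSO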
miR-122 sensor = blocks miR-122 activity in Huh7 sensor cells | Huh7 miR-122 Renilla luciferase sensor, 48 h; neutral wells = 0, positive control = 100 | activation (reporter increase), % at 12.5 µM | actives 0.3% (n = 340,000);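 active = mean replicate activation score at least 90 and every replicate individually at or above 90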;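 note: higher luciferase means less miR-122 activity so hits act as miR-122 inhibitors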
HIV Env fusion = blocks HIV Env-driven cell-cell fusion | HeLa-JRFL Env/CEM21 cell fusion, luciferase | inhibition, % at 12.3 µM | actives 1.1% (n = 360,000) | AID 651610;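 active = mean replicate inhibition score of at least 50 and every replicate individually at or above 50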;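 note: 0% = plate neutral controls and 100% = maraviroc near 300 nM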
C2C12 statin = suppressors of simvastatin-induced myotoxicity in C2C12 myotubes; ATP luminescence, 48 h; scaled: DMSO 0, geranylgeraniol control 100; rescue of ATP level, % at 7.49 µM; actives 0.78% (n = 330,000);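 active = mean ATP rescue above about 67%, or every replicate alone reaching that limit, limit read from the data, passing the limit was not always enough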;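 note: myotubes were challenged with 10 µM simvastatin during compound exposure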
PAX8 inh HTS = PAX8 transcriptional activity inhibition; inhibition, % at 12.6 µM; RMG-I TPO-luciferase reporter, SteadyGlo, 24 h; actives 1.2% (n = 360,000); AID 652154;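 active = mean replicate inhibition at least 60% with every replicate also reaching 60%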;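 note: luciferase light reporting Pax8 driven TPO promoter activity; plate controls were median of neutral control wells for no effect and mitoxantrone controls for full effect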
* hit, by the source's call; / = no result shown; [ ] = dose if it differs, or a comment. Compounds with a hit are over-represented: about 3.1% of the library has one in this group of screens.

SMILES | GSIS activator | EWS-Fli inh | miR-122 sensor | HIV Env fusion | C2C12 statin | PAX8 inh HTS
Cc1ccc(S(=O)(=O)N[C@@H]2C=C[C@@H](CC(=O)NCCc3ccncc3)O[C@@H]2CO)cc1 | 5 | 9 | / | -23[16.7 µM] | -2 | -6
C[C@H]1CN([C@@H](C)CO)C(=O)Cc2cc(NC(=O)Nc3ccccc3)ccc2O[C@H]1CN(C)S(=O)(=O)c1ccccc1 | / | 4 | 7[16.7 µM] | 70*[16.7 µM] | -39 | 20
CO[C@@H]1CN(C)C(=O)c2ccc(NC(C)=O)cc2OC[C@@H](C)N(C(=O)C2CC2)C[C@@H]1C | 1 | -12 | / | / | -5 | -2
CCOC(=O)C1=C[C@@H](C(C)(C)C)N(S(=O)(=O)c2ccc(OC)cc2)[C@H]1c1ccccc1 | -52 | 7 | -10 | 63* | -9 | 28
COc1ccc(NC(=O)N2CC(=O)N3[C@@H](CO)[C@@H](c4ccc(/C=C/c5ccccc5)cc4)[C@@H]3C2)cc1 | / | 13 | / | / | / | 89*
COc1ccc(S(=O)(=O)N(C)C[C@H]2Oc3ncc(/C=C/c4ccccc4)cc3C(=O)N([C@@H](C)CO)C[C@@H]2C)cc1 | -20 | 5 | 1[16.7 µM] | 33[16.7 µM] | 6 | 0
C[C@H](CO)N1C[C@H](C)[C@H](CN(C)C(=O)C2CCCCC2)Oc2cc(C#Cc3ccncc3)ccc2S1(=O)=O | -6 | 12 | 29[16.7 µM] | 9[16.7 µM] | -51 | 57
COc1cc(OC)c(C2=NOC(C(=O)N3CCCc4ccccc43)C2)cc1Cl (configuration not stated) | -47 | / | 2 | 2 | 135* | /
CCOC(=O)c1oc2ccccc2c1NC(=O)c1ccco1 | 49* | / | -4 | 12 | 5 | 9
NC(=O)CSc1nnc(Cn2cnc3ccccc32)o1 | 4 | -11 | / | -16 | / | -7
OCCN1CCN(CC(O)COc2ccc(Cl)cc2)CC1 (configuration not stated) | / | / | -2 | / | -2 | /
Cc1ccc(C(=O)O/N=C/c2c(C(F)(F)F)nn(C)c2Sc2ccc(Cl)cc2)cc1 | / | / | 0 | / | 116* | /
O=c1cc(-c2ccccc2)oc2ccccc12 | 14 | -64 | -3 | / | 20 | /
C[C@@H]1CCCCO[C@@H](CN(C)C(=O)Cc2ccccc2)[C@@H](C)CN([C@H](C)CO)C(=O)c2cc(NC(=O)Nc3ccccc3)ccc2O1 | -5 | -6 | 2[16.7 µM] | 14[16.7 µM] | / | -7
O=C(Nc1c(C(=O)N2CCN(c3ccccn3)CC2)oc2ccccc12)c1ccc([N+](=O)[O-])cc1 | -6 | -4 | 143* | -7 | -24 | -8
O=C(N/N=C/c1cc([N+](=O)[O-])ccc1O)c1cccc2ccccc12 | 18 | 24 | -4 | 13 | -7 | 69*
COc1ccc(CNCCC(c2ccc(OC(C)C)cc2)C(C)C)cc1OC (configuration not stated) | -20 | / | 1 | 77* | -169 | /
C=CCNC(=O)[C@@H]1[C@H]2C(=O)O[C@H](c3ccccc3)[C@H](c3ccccc3)N2[C@H](c2ccccc2OCCO)[C@@]12C(=O)N(C(=O)OCCOC)c1ccc(C#CCC(C(=O)OC)C(=O)OC)cc12 | / | 59* | / | -6[16.7 µM] | / | 104*
O=C(Cc1ccccc1)N1CC[C@H]2[C@H](CO)Nc3ccc(-c4cccc(F)c4)cc3[C@H]21 | 0 | 6 | -6[16.7 µM] | / | 26 | 23
CCN1C[C@@H]2[C@@H]3C(=O)N(Cc4ccccc4)C(=O)[C@@H]3[C@](Cc3ccccc3)(C1=O)N2C(=O)c1ccc(C(C)(C)C)cc1 | -16 | 18 | / | 4 | 11 | 17
CO[C@H](CN(C)S(=O)(=O)c1ccc(C)cc1)[C@@H](C)CN(Cc1ccccc1Cl)[C@H](C)CO | -13 | 12 | / | / | -17 | /
COc1cccc(CNCc2ccc(OC)cc2OC)c1 | 17 | 6 | 1 | 5 | -5 | -31
C[C@@H]1CN([C@H](C)CO)C(=O)c2cc(NC(=O)Nc3ccccc3)ccc2O[C@@H](C)CCCCO[C@H]1CN(C)C(=O)Nc1ccc(C(F)(F)F)cc1 | 5 | 24 | / | / | / | 84*
CCSc1nc2c(c(=O)n(C)c(=O)n2C)n1Cc1ccc(Cl)cc1 | / | / | -4 | / | 34 | /
CCOC(=O)c1c(SCCN2CCCC2)n(-c2ccccc2)c(=S)n(-c2ccccc2)c1=O | -29 | 61* | / | -282 | / | 59
N/C(=N\OC(=O)c1cccc(Br)c1)c1ccc(Br)cc1 | / | / | 8 | / | 96* | /
CN(C[C@H](Cc1ccccc1)N(C[C@H](c1ccccc1)N(CCc1ccccc1)N=O)N=O)N=O | -27 | 4 | / | 74* | -15 | 18
CCS(=O)(=O)c1ccc(OC)c(N=Nc2ccc(O)c3ncccc23)c1 | -15 | 0 | -8 | 36 | 10 | 50
